Source: PubChem BioAssay
Many of the other results were omitted from the sample, so hits are more common in it than they were.
Pf Dd2 growth = inhibitors of Plasmodium falciparum Dd2 growth. P. falciparum Dd2 growth, SYBR Green, 72 h. Potency, µM (series often up to 28.9 µM), most hits filed as inhibitors. 120,000 compounds, 4.3% hits. AID 1347417; active means well fitted inhibition curve with a large enough effect; further: nearly all actives have a fitted effect of over 65% in size
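Readout: SYBR Green fluorescence, 485 nm excitation, 535 nm emission, after ~16 h lysis at 37C. Before that, Dd2-infected red cells (2.5% hematocrit) grew 72 h with compound, 29 uM top final concentration.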
A number is an active result; – = inactive; [ ] = dose if it differs, or a comment.

SMILES	Pf Dd2 growth
Cc1ccc(NC(=O)N2CCC(Cc3nncn3Cc3ccccc3)C2)cc1C (stereo unspecified)	–
CN(C)C[C@@H]1CN(c2ncccn2)C[C@H]1NS(=O)(=O)c1cccnc1	–
O=C(c1ccncc1)N1CCC2(CC1)NCCc1c2[nH]c2ccccc12	–
CCOc1nccnc1NC1CCN(C(=O)C2CCCO2)CC1 (stereo unspecified)	–[5.79 µM]
CS(=O)(=O)c1ccc(CN2C[C@H](O)C[C@H]2c2nc(-c3cnccn3)no2)cc1	–
N#Cc1cccc(-c2cn3c(n2)N(C(=O)C2CCCO2)CCC3)c1 (stereo unspecified)	–
O=C(Cc1ccc(F)cc1)N1CCC(c2nc3c(nnn3Cc3ccc(Cl)cc3)c(=O)[nH]2)CC1	14µM
COc1cccc([S+](=O)([O-])N2CCC(N3Cc4ccccc4C3=O)CC2)c1	–
COc1ccc(-c2nnc(C[C@@H]3C[C@@H](C(C)C)[C@H](CNCc4ccncc4)C=C3C)o2)cc1	4µM
COc1ccccc1N1CCCc2ncc(C(=O)NCCc3ccccc3)cc21	–
Cc1cn2nc(C(=O)N3CCN(c4ccccc4)CC3)cc2c(N2CCCC2)n1	–
CCCCc1ncc(CN2CCCC(C(=O)Nc3ccccc3-c3ccc(OC)cc3)C2)[nH]1 (stereo unspecified)	8.91µM
Cc1nc(-c2ccccc2)n(Cc2nc(-c3ccc(Cl)cc3)oc2C)c(=O)c1CCO	–
Cc1c(CN2CCC(O)(c3ccccc3)[C@H](N3CCCC3)C2)cnn1C (stereo partly specified)	0.45µM
O=C(CCc1ccccc1)N1C[C@@H](CO)[C@H](c2ccncc2)C1	–
Cc1noc(C)c1S(=O)(=O)N1CCC[C@H]1C(=O)N1CCCCCCNC(=O)CC1	–
O=c1[nH]c(N2CCOCC2)nc2c1CCN(Cc1ccc(Cl)cc1)CC2	–[5.79 µM]
Cc1oc(-c2ccccc2Cl)nc1CN1C(=O)CN=C(c2ccccc2)c2cc(Cl)ccc21	–
CN(C)C(=O)C1CN(C(=O)C2CCCCC2)CC12CCOCC2 (stereo unspecified)	–
COCCN(C)C[C@@H]1CN(C(=O)c2ccc3c(c2)CCC3)C[C@@H]1CO	–
Cc1ccc(C(=O)Nc2cccn3nc(C4CCC4)nc23)cc1C	–
CCOCC(=O)N1CCC2(CC1)CC(Cc1nc(-c3ccncc3)no1)CCO2 (stereo unspecified)	–
CCCN1C(=O)Cc2ccccc2C1C(=O)NCc1ccc(F)cc1Cl (stereo unspecified)	–
CCc1nncn1C1CCN(S(=O)(=O)c2ccc(C)c(C)c2)CC1	–
CC1CCCCN1Cc1c(O)ccc2c(=O)c(-c3ccc(Cl)cc3)c(C(F)(F)F)oc12 (stereo unspecified)	10µM
SMILES	Pf Dd2 growth
Cn1cnnc1CC1CCN(S(=O)(=O)c2ccc(F)cc2)CC1	–
Cc1ccc(C(=O)N2CCc3sc(C(=O)NC(C)c4ccccc4)cc3C2)cc1 (stereo unspecified)	7.1µM
O[C@@H]1C[C@@H](c2nnc3n2CCN(Cc2ccc4c(c2)CCO4)C3)N(Cc2ccccc2)C1	–
O=C(C1CCCC1)N1CCC(Cc2nncn2CC2CC2)C1 (stereo unspecified)	–
COCCN1C(=O)[C@H]2CN(Cc3cccc(F)c3)C[C@H]2C1=O	–
O=C(c1cccc(F)c1)N1CCCC(Cc2noc(-c3ccncc3)n2)C1 (stereo unspecified)	–
COc1ccc2nc(C)cc(Nc3ccc(Cl)c(Cl)c3)c2c1	1µM
O=C(CN1CCOC(c2ccc(F)cc2)C1)NCc1ccccn1 (stereo unspecified)	–
C[S+](=O)([O-])N1C[C@H](C(=O)Nc2ccccc2)C[C@@H]1c1ccc(F)cc1	–
CN(Cc1ccccc1)Cc1c(O)ccc2c(=O)c(-c3ccccc3)c(C(F)(F)F)oc12	3.98µM
CC(C)Oc1ccc(C(=O)N2C[C@@H]3CCN(C)C[C@]3(C(=O)O)C2)cc1	–
Cc1ccc(CCNC(=O)c2cc3c(-c4ccccc4F)nn(C)c3s2)cc1	–
c1ccc(Nc2cc3c(cn2)CN(Cc2cnc[nH]2)CCN3)cc1	–
CNC(=O)[C@@H]1C[C@H](n2cc(-c3ccc(CN4CC[C@@H](O)C4)cc3)nn2)CN1	–
COc1ccc(NC(=O)c2cnc3c(c2)N(C(=O)Cc2cccc(C(F)(F)F)c2)CCC3)cn1	–
COCCNC(=O)[C@H]1CN2CCC1C[C@@H]2Cn1cc(-c2cccc(N)c2)nn1 (stereo partly specified)	–
CN(C)c1ccc(CN2CCC3(CC2)NC(=O)c2ccccc2O3)cc1	–
COc1ccccc1CC(=O)N1CCCc2ncc(C(=O)N(C)c3ccccc3)cc21	–
COc1ccc(-c2cc([C@H]3CN4CC[C@H]3C[C@@H]4CNS(=O)(=O)c3ccccc3)n(C)n2)cc1	–
COc1cccc(CN2CCC3(C2)NC(=O)c2ccccc2O3)c1 (stereo unspecified)	13µM
O=c1[nH]c(N2CCOCC2)nc2c1CCN(Cc1ccc(F)cc1)CC2	–[5.79 µM]
CCOc1ccccc1CN1CCc2nc(N3CCOCC3)[nH]c(=O)c2CC1	–[5.79 µM]
COc1ccc(CNC(=O)c2cc3c(-c4ccc(Cl)cc4)nn(C)c3s2)cc1	–
Cc1ccc(NC(=O)N2CCC3(CC2)CC(Cc2nc(-c4ccccc4)no2)CCO3)cc1C (stereo unspecified)	8.9µM
COc1ccc(C(=O)N2CCC(CO)(CN3CCCC3)CC2)cc1C	–
SMILES	Pf Dd2 growth
O=c1cc(-c2ccccc2)c2ccc3c(c2o1)CN(Cc1cccc(Cl)c1)CO3	0.63µM
CNC(=O)[C@@H](C1CCCCC1)N1CCC[C@H]1C(=O)N1CCN(CCOC)CC1	–
Cc1cnc(C(=O)N2CCc3ccc(S(=O)(=O)Nc4cccnc4)cc3C2)cn1	–
CCOCCN1C(=O)COC[C@@H]1[C@H](O)c1ccc(NC(=O)C2CC2)cc1	–
O=C1NC2(CCCN(Cc3cccnc3)C2)COc2ccccc21 (stereo unspecified)	–
CCCOC(=O)c1cccc(Nc2nc(C(=O)OCC)nc3ccccc23)c1	5.6µM
COCCNC(=O)c1ccc(OC2CCN(Cc3ncc[nH]3)CC2)c(Cl)c1	–
Cn1nc(-c2cccs2)cc1[C@H]1CN2CC[C@H]1C[C@@H]2COC(=O)Nc1cccc(C(F)(F)F)c1	–
CN(C)c1ccc(C(=O)N2CCC3(CC2)N=C(c2cccc(Br)c2)NO3)cc1	–
O=S(=O)(c1ccccc1)N1CCC(NCC2(O)CNCCOC2)CC1 (stereo unspecified)	–
c1ccc(Cn2nc(C3CCOC3)nc2-c2ccoc2)cc1 (stereo unspecified)	–
COc1ccc(N(C)C(=O)c2cc3c(s2)-c2ccccc2OC3)cc1	–
O=C(Nc1cccn2nc(C3CCC3)nc12)c1cccc(C(F)(F)F)c1	4.5µM
O=C(Nc1ccccc1)[C@H]1CN2CCC1C[C@@H]2Cn1cc(C2(O)CCCCC2)nn1 (stereo partly specified)	–
CCO[C@H]1CN(Cc2cnc(-c3ccccc3C)s2)C[C@@H]1O	–
COc1ccccc1CC(=O)N1CCCc2ncc(C(=O)Nc3cccc(C(F)(F)F)c3)cc21	4.5µM
C[C@@H]1CN(C(=O)Cc2ccc3c(c2)OCO3)C[C@]1(C)O	–
O=C(c1ccccc1)N1CCC2(CC1)N=C(c1cccc(Br)c1)NO2	–
O=C1CN=C(c2ccccc2)c2cc(Cl)ccc2N1Cc1ccc(Cl)cc1	8.9µM
